# Data taken from article PMC7862700, “An all-to-all approach to the identification of sequence-specific readers for epigenetic DNA modifications on cytosine”.
# Experiments:
# Experiment in all cases: DAPPL (digital affinity profiling via proximity ligation, sequencing); 10 mM Tris-HCl pH 7.5, 50 mM NaCl, 1 mM DTT, 4% glycerol, room temperature, 30 min; GST-TFs on glutathione beads, 16-mer random dsDNA library, 0.1% formaldehyde crosslink after washing; high values mean tight binding
# FEV = molecular target: T1, FEV (Homo sapiens, UniProt Q99581 1-238); conditions: protein: recombinant; tags: N-terminal GST; dsDNA, one strand shown
# T1 sequence: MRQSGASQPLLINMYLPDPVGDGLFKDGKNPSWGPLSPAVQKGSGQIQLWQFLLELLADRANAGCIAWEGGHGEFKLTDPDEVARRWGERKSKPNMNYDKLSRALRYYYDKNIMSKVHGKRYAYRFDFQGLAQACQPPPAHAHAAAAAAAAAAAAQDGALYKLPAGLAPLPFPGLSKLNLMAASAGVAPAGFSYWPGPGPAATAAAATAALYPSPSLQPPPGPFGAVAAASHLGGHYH
# Outline: (§1)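 In yeast, human transcription factors were expressed with a GST fusion, then pulled down on glutathione beads and given DNA barcodes. Pooled with a tag-only sample, they were exposed to 200 nmole of a 16-mer random double-stranded DNA library (Tris/NaCl/DTT/glycerol buffer, room temperature, 30 min), washed, crosslinked with 0.1% formaldehyde, proximity-ligated using BsaI/T4 ligase for 1 h at 37 °C, PCR-amplified and read on an Illumina NextSeq500. Each hexamer's frequency of reads for a factor, divided by the matching frequency for the tag-only sample, gives the binding signal.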
# ETV5 = ETV5 (Homo sapiens, UniProt P41161 1-510); conditions: protein: recombinant; tags: N-terminal GST; dsDNA, one strand shown
# Sequence of ETV5 (P41161 whole entry): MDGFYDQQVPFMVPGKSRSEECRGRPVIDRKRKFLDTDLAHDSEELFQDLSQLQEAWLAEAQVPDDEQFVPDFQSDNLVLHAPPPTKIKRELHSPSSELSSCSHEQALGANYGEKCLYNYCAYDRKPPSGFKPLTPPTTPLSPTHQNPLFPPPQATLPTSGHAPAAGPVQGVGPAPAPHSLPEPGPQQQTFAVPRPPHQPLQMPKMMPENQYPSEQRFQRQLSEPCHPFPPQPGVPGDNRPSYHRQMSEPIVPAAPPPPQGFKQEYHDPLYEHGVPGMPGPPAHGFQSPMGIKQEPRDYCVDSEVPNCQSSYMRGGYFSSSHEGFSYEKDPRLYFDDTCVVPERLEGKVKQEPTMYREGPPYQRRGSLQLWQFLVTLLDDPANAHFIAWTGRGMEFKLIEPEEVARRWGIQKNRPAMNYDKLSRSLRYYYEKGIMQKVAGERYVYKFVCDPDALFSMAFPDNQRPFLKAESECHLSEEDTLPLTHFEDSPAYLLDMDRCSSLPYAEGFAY
# Outline: as §1
# HSF1 = HSF1 (Homo sapiens, UniProt Q00613 1-529); conditions: protein: recombinant; tags: N-terminal GST; chain copies: 3; dsDNA, one strand shown
# Sequence of HSF1 (Q00613 whole entry): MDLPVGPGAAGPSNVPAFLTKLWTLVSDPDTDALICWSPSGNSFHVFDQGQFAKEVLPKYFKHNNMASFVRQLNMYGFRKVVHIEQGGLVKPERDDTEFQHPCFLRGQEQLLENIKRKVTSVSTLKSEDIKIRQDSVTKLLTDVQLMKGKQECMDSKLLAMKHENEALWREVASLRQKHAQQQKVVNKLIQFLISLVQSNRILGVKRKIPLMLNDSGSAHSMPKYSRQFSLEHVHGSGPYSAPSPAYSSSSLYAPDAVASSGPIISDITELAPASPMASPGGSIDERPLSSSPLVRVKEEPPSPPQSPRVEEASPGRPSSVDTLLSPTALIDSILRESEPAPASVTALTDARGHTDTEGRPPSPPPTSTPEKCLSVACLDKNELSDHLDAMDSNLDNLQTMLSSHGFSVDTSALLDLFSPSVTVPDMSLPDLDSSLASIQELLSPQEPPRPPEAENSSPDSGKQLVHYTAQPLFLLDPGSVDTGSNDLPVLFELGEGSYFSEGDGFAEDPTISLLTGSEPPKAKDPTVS
# Outline: as §1
# SPIC = molecular target: T2, SPIC (Homo sapiens, UniProt Q8N5J4 1-248); conditions: protein: recombinant; tags: N-terminal GST; dsDNA, one strand shown
# T2 sequence: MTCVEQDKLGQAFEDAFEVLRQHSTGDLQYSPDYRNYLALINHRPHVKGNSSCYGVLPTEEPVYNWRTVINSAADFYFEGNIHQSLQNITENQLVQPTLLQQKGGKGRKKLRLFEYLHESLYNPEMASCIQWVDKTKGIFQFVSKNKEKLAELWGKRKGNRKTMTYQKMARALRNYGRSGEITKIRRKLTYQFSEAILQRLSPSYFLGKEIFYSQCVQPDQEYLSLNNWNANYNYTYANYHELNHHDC
# Outline: as §1
# ELF4 = ELF4 (Homo sapiens, UniProt Q99607 1-663); conditions: protein: recombinant; tags: N-terminal GST; dsDNA, one strand shown
# Sequence of ELF4 (Q99607 whole entry): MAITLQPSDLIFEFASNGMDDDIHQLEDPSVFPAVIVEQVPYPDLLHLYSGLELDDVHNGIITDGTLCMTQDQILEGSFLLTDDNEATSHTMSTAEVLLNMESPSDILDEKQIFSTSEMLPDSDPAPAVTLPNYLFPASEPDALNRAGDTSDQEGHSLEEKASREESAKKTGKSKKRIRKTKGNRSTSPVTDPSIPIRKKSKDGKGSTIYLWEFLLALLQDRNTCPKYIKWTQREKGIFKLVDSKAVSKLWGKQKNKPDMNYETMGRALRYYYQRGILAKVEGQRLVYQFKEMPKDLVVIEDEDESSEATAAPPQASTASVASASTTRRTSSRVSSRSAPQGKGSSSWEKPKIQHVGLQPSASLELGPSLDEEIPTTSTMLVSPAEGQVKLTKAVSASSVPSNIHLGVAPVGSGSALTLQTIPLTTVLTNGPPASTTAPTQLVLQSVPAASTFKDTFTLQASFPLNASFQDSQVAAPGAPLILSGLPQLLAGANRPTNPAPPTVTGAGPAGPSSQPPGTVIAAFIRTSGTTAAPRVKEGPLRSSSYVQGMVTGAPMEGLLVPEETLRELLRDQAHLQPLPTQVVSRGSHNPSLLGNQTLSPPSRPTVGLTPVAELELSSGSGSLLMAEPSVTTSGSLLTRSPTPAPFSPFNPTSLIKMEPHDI
# Outline: as §1
# ELK4 = molecular target: T3, ELK4 (Homo sapiens, UniProt P28324-2 1-405); conditions: protein: recombinant; tags: N-terminal GST; dsDNA, one strand shown
# T3 sequence: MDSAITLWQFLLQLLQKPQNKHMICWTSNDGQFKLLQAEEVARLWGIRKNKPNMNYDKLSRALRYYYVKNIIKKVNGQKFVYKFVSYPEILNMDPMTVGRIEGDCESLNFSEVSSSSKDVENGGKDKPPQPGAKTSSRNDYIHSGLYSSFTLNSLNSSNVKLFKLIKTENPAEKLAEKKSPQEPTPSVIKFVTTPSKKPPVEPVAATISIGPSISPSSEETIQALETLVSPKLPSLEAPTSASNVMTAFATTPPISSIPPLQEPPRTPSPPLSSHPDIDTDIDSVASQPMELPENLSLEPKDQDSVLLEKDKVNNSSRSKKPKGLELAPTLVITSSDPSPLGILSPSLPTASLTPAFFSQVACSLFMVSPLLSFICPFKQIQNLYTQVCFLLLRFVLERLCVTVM
# Outline: as §1
# ETV2 = molecular target: T4, ETV2 (Homo sapiens, UniProt O00321 1-342); conditions: protein: recombinant; tags: N-terminal GST; dsDNA, one strand shown
# T4 sequence: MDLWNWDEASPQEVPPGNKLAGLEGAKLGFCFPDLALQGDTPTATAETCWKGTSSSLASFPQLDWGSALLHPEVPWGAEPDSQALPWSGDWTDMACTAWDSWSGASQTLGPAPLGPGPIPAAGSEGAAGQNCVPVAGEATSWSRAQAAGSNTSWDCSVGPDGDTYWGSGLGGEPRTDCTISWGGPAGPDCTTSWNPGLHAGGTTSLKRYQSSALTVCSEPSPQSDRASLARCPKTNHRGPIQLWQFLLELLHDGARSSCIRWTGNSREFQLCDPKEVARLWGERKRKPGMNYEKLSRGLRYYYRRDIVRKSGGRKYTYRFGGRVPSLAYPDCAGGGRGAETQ
# Outline: as §1
# ELF3 = molecular target: T5, ELF3 (Homo sapiens, UniProt P78545 1-371); conditions: protein: recombinant; tags: N-terminal GST; dsDNA, one strand shown
# T5 sequence: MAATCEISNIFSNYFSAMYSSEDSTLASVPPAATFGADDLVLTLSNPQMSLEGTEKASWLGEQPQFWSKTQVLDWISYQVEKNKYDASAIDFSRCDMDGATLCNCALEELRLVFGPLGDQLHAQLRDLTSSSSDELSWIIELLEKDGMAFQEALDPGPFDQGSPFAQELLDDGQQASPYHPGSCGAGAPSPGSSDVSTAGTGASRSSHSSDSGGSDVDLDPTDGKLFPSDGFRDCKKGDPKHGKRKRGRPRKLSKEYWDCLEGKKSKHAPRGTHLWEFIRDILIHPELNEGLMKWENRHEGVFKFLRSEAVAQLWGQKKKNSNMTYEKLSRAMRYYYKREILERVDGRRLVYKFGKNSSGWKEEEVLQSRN
# Outline: as §1
# ETV1 = ETV1 (Homo sapiens, UniProt P50549 1-477); conditions: protein: recombinant; tags: N-terminal GST; dsDNA, one strand shown
# Sequence of ETV1 (P50549 whole entry): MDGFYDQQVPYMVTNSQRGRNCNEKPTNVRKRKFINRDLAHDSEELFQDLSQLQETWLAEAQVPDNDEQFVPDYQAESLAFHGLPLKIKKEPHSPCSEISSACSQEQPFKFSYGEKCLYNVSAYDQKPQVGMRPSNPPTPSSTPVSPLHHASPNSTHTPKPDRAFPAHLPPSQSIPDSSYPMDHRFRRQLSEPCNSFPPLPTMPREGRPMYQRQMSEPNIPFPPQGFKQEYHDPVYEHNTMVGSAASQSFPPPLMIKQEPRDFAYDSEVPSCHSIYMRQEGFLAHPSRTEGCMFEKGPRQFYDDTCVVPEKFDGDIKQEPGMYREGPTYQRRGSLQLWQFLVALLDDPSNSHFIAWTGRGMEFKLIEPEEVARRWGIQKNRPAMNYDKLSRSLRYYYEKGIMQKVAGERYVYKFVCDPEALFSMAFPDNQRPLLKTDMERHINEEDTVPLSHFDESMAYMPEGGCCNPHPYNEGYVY
# Outline: as §1
sequence,measurement,setting,value
TCCGTC,binding signal,FEV,"1.38 fold enrichment (6-mer frequency, TF over GST control)"
same,binding signal,ETV5,"1.31 fold enrichment (6-mer frequency, TF over GST control)"
same,binding signal,HSF1,"1.04 fold enrichment (6-mer frequency, TF over GST control)"
same,binding signal,SPIC,"1.38 fold enrichment (6-mer frequency, TF over GST control)"
same,binding signal,ELF4,"1.42 fold enrichment (6-mer frequency, TF over GST control)"
same,binding signal,ELK4,"1.3 fold enrichment (6-mer frequency, TF over GST control)"
same,binding signal,ETV2,"1.35 fold enrichment (6-mer frequency, TF over GST control)"
same,binding signal,ELF3,"1.27 fold enrichment (6-mer frequency, TF over GST control)"
same,binding signal,ETV1,"1.42 fold enrichment (6-mer frequency, TF over GST control)"
